Screening results from PubChem BioAssay.
WRN inhibitor = inhibitors of human WRN helicase. Q14191. WRN helicase unwinding, fluorescent forked duplex, kinetic. Potency, µM (top dose mostly 114 µM), hits mostly inhibitors. hit rate 0.46% among 360,000. AID 651768; note: nearly all actives have a fitted effect of over 55% in size
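Kinetic fluorescence helicase assay: unwinding of a quenched forked DNA duplex (100 nM final) with 2 mM ATP final raises red fluorescence (525/598 nm). Compounds sat 15 min at room temperature with 20 nM WRN beforehand.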
PI5P4Ka inh = inhibitors of human PI5P4K alpha | P48426 | PI5P4Kalpha enzyme, ADP-Glo luminescence, 60 min; stronger effect = lower value | max response, % | hit rate 1.2% among 330,000 | AID 652105; active = max response of -50% or lower; inconclusive = between -30% and -50%; inactive = -30% or higher; note: value at the top dose of about 77 µM
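PI5P4Kalpha ADP-Glo assay; 5 microM ATP final; 60 min RT reaction; HEPES pH 7.4/EGTA/CHAPS, 5% DMSO; controls lacking substrate or enzyme; luminescent end-point.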
Pol kappa inh-1 = blocks human DNA polymerase kappa activity | Q9UBT6 | purified Pol kappa, fluorescent DNA synthesis assay, 10 min | Potency, µM (highest dose often 107 µM), most hits filed as inhibitors | hit rate 0.53% among 400,000 | AID 588579
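Kinetic fluorescence readout at 0 and 10 min followed reaction start with substrate at 50 nM final. Beforehand, enzyme (10 nM Pol kappa) stood 15 min with compound at room temperature; buffer-only wells were negative controls.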
POLI inh = blocks human DNA polymerase iota activity; Q9UNA4; Pol iota fluorescent replication assay, 10 min; Potency, µM (highest dose often 115 µM), hits mostly inhibitors; hit rate 1% among 390,000; AID 588590
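Pol iota at 10 nM preincubated 15 min with compounds at room temperature; reaction started with fluorescent substrate, 50 nM final. Fluorescence read kinetically at 0 and 10 min; buffer-only wells as negative control.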
Pol eta inh-1 = blocks human DNA polymerase eta activity. recombinant Pol eta, fluorescent DNA replication assay. Potency, µM (doses to about 114 µM), hits mostly inhibitors. hit rate 1.2% among 390,000. AID 588591
Target sequence (Q9Y253 whole entry, looked up): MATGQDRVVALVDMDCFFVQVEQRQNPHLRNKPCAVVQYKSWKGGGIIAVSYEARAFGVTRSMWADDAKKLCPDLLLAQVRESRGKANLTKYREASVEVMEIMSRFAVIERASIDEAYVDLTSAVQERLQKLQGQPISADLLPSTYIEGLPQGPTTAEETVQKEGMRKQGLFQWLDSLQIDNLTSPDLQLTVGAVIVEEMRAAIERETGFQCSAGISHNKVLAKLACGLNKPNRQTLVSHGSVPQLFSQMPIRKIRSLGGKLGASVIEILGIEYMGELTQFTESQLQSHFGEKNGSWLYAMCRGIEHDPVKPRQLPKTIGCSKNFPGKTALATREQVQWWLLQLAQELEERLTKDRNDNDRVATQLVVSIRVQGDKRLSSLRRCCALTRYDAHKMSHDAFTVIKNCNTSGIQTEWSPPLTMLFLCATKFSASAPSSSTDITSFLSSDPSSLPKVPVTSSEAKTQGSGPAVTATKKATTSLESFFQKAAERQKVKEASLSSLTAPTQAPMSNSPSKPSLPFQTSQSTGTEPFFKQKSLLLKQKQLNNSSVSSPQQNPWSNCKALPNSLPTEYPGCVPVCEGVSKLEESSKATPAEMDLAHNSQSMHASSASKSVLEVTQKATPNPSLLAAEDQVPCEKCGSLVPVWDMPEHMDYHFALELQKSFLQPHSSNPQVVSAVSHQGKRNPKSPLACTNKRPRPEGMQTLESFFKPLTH
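Fluorescent replication assay: 50 nM final substrate added after a 15 min room-temperature compound preincubation with 10 nM enzyme. Signal taken at 0 min and again at 10 min.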
Pol beta inh = DNA polymerase beta (human) inhibition. P06746. Pol beta primer extension/strand displacement, fluorescence kinetic. Potency, µM (doses to about 114 µM), most hits filed as inhibitors. hit rate 1.3% among 340,000. AID 485314
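Enzyme-only controls used 10 nM Pol beta; buffer lacking enzyme served as negative control. Compound preincubated 15 min, then 50 nM substrate added; 0 and 10 min reads at room temperature.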
GALK inh confirm = galactokinase (human) inhibition, confirmation | AID 2015 | hit rate 70% among 150 | purified GALK, Kinase-Glo ATP depletion luminescence | shares compounds with Pol eta inh-1 | Potency, µM (series often up to 115 µM), usual class: inhibitors
Redox cycling = counter-screen for GALK inhibitors: redox cycling H2O2 generation | Phenol red-HRP H2O2 redox cycling, absorbance 600 nm | Potency, µM (doses to about 115 µM), actives largely listed as inhibitors | hit rate 40% among 150 | AID 2035 | shares compounds with Pol eta inh-1
HEK293 viability = reduces HEK-293 cell viability in GALK counter-screen | HEK-293 viability, ATP luminescence (CellTiter-Glo), 24/48 h | shares compounds with Pol eta inh-1 | hit rate 10% among 170 | Potency, µM (top dose mostly 46.1 µM), most hits filed as inhibitors
Pol kappa inh-2 = confirmation of human DNA polymerase kappa inhibitors; AID 720501; Potency, µM, actives largely listed as inhibitors; hit rate 76% among 920; shares compounds with Pol eta inh-1; purified Pol-kappa, fluorescent strand-displacement substrate
Pol eta inh-2 = Pol eta (human) inhibition, cherry-pick confirmation; AID 720502; Potency, µM, actives largely listed as inhibitors; shares compounds with Pol eta inh-1; hit rate 64% among 2,600; Pol eta primer extension, TAMRA/BHQ fluorescence, 10 min
Numbers stand for hits; n = inactive; u = inconclusive; x = no result shown; [ ] = another dose, or the depositor's remark. Compounds with a hit are over-represented: about 2.8% of the library has one in this group of screens. Unless noted, calls come from the whole dose curve; as a rule, active = well fitted curve in the direction sought with a large enough effect; inconclusive = small, poorly fitted or top-dose-only effect, or another doubt; inactive = no such curve, though single readings can be large; an effect the other way counts as inactive or inconclusive.

SMILES	WRN inhibitor	PI5P4Ka inh	Pol kappa inh-1	POLI inh	Pol eta inh-1	Pol beta inh	Pol eta inh-2	others
COc1ccc(-c2noc(Cn3c(=O)c4ccccc4n(CC(=O)Nc4cccc(OC)c4)c3=O)n2)cc1	x	x	n	n	n	n	x
CC(C)CC(NC(=O)/C(=C/c1ccco1)NC(=O)c1ccc(Br)o1)C(=O)O (stereo not given)	n[11.6 µM]	n	71µM	u	22µM	n	x	Pol kappa inh-2=u
Oc1ccc(NCc2ccccc2OCc2ccc(Cl)cc2)cc1	x	x	u	u	n	u	u
CC1=CC2(O)OCCN(CCO)C2=CC1=O (stereo not given)	n[11.6 µM]	x	u	u	u	25µM	u
COc1ccc(Cn2c(CNS(=O)(=O)c3ccc(Cl)s3)nc3cccnc32)cc1	x	x	n	n	n	n	x
CCOC(=O)/C=C(\C)Sc1cc(O)c2ccccc2c1O	n	u	n	u	28µM	35µM	x	GALK inh confirm=30µM;Redox cycling=19µM;HEK293 viability=u
O=C1CCCC2=C1C1(CCC1)N=C(Nc1nc3ccccc3o1)N2	x	x	x	x	x	x	x	HEK293 viability=n
CC(C)(C)n1ncc2c(=O)n(Cc3cccc(Cl)c3Cl)cnc21	x	x	n	n	x	x	x
O=C(CSc1nnc(Nc2ccccc2F)s1)NC(=O)CN1CCCC1=O	n	u	u	u	22µM	x	u	Pol kappa inh-2=67
O=C1CCCC2=C1C1(CCCC1)N=C(Nc1nc3ccccc3o1)N2	x	x	x	x	x	n	x	HEK293 viability=n
CCOC(=O)/C(=C\c1ccc(N2CCC(c3ccccc3)=N2)cc1)C(C)=O	u	n	n	n	u	x	u
Cc1ccc(Sc2c(C)nn(C(=O)COc3ccccc3Br)c2C)cc1	x	x	n	n	n	n	x
CCOC(=O)c1c(C)[nH]c(N=Nc2cc(C(=O)O)cc(C(=O)O)c2)c1C	u	n	u	u	18µM	n	9.5
CC(=O)c1ccc(NC(=O)Nc2ccc3snnc3c2)cc1	x	x	n	89µM	u	u	x	Pol kappa inh-2=u
Cc1cc(C)n(CCc2nc3c4ccccc4nc(N4CCN(c5cccc(C)c5C)CC4)n3n2)n1	x	x	n	n	n	n	x
CCN(CC)S(=O)(=O)c1ccc(NC(=O)c2c(C)oc3ncnc(N4CCCCC4)c23)cc1	x	x	n	n	n	n	x
COCc1cc(CN2CCCC2)c(O)c2ncccc12	n	x	n	n	n	n	x	GALK inh confirm=n;Redox cycling=n;HEK293 viability=u
O=C(O)c1ccc(CSc2nc3ccc(N4C(=O)C5C6C=CC(C6)C5C4=O)cc3s2)cc1 (stereo not given)	n[11.6 µM]	n	n	u	28.2µM	n	u
Cc1ccc(Nc2c(-c3c[nH]c4ccccc34)nc3ccccn23)cc1	x	x	n	n	n	n	x
CCN(CC)C1CC(=O)N(c2cccc(C)c2)C1=O (stereo not given)	x	x	x	x	x	n	x
CCc1nn2c(N)c(/C=C3\C=Nc4ccccc43)c(=O)nc2s1	n	n	n	n	n	n	x
COc1cccc(NC(=O)Cn2cc(S(=O)(=O)N3CCCC3)c(S(=O)(=O)N3CCCC3)c2)c1	x	x	n	u	89µM	u	u	Pol kappa inh-2=38
O=C(O)c1cc(N/N=C/c2ccc(N3CCOCC3)cc2)ccc1Cl	u	n	u	u	50µM	u	85
O=[N+]([O-])c1ccc(S(=O)(=O)c2ccccc2)nc1	u	n	n	n	n	n	x
CCCOc1cc(N)ccc1C(=O)OCCN(CC)CC	n	n	n	n	n	x	x
SMILES	WRN inhibitor	PI5P4Ka inh	Pol kappa inh-1	POLI inh	Pol eta inh-1	Pol beta inh	Pol eta inh-2	others
Oc1c(Cl)cc(Cl)cc1C=Nc1ccc(N2CCOCC2)cc1	u	n	n	n	n	n	x
O=C(O)c1cc(NC(=O)c2ccc([N+](=O)[O-])cc2)cc(NC(=O)c2ccc([N+](=O)[O-])cc2)c1	n[11.6 µM]	n	n	n	u	n	x
O=C(O)/C(=C\c1cccc(F)c1)c1ccc(S(=O)(=O)N2CCCC2)s1	n	n	n	n	u	x	x
Nc1ccc(C(=O)Nc2ccc3c(O)cc(S(=O)(=O)O)cc3c2)cc1	n[11.6 µM]	-52	u	u	11µM	x	76	Pol kappa inh-2=u
COc1ccc(C(c2c(C)n(C)n(-c3ccccc3)c2=O)c2c(C)n(C)n(-c3ccccc3)c2=O)cc1OC	n	n	n	u	n	n	x
CN(C)c1ccc(C(CNS(=O)(=O)c2ccc(Cl)cc2)N2CCCC2)cc1 (stereo not given)	x	x	n	n	n	n	x
COc1ccc(S(=O)(=O)Nc2ccccc2)cc1	n	n	n	n	n	x	x
CC(=O)Nc1ccc(C=NNc2ccc([N+](=O)[O-])cc2S(=O)(=O)Nc2ccccc2C(=O)O)cc1	n	-64	n	u	50µM	x	x	Pol kappa inh-2=u
O=c1cc(-c2ccccc2)nc2cc(-c3ccc(Br)cc3)[nH]n12	n	n	n	n	n	n	x
Cn1c(=O)c2nc(SCC(=O)Nc3cc(Cl)ccc3Cl)n(C)c2n(C)c1=O	x	x	n	n	n	n	x
COc1ccc(S(=O)(=O)N(C(=O)C(C)C)c2ccc3oc(=O)sc3c2)cc1	n	x	n	u	n	n	x
CC1(C(=O)NNC(=O)c2ccc(=O)oc2)CC1Br (stereo not given)	u	u	u	u	20µM	u	34
COc1ccc(C(=O)N2CCN(Cc3cc(=O)n4nc(-c5ccccc5C)sc4n3)CC2)cc1OC	x	x	n	n	n	n	x
O=C(N/N=C/c1ccncc1)c1cccc(NC(=O)c2ccc(Cl)cc2)c1	n[11.6 µM]	n	n	u	n	45µM	x	Pol kappa inh-2=u
COc1ccc(-c2cc3nc(C)c(CCC(=O)Nc4ccc(F)cc4F)c(C)n3n2)c(OC)c1	x	x	n	n	n	n	x
N#C/C(=C\c1ccc(C(=O)O)cc1)c1nc2sc3c(c2c(=O)[nH]1)CCCC3	u	-50.3	u	u	20µM	50.1µM	30.1
